# AMA1-RON2 inh – AMA1-RON2 (P. falciparum) interaction inhibition. AlphaScreen AMA1-biotinylated RON2 peptide binding. Potency, µM (series often up to 58.2 µM), hits mostly inhibitors. 0.2% of 360,000 active; note: nearly all actives have a fitted effect of over 45% in size
#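 AMA1 (3D7) with his tag at 25 nM final met compounds first, then biotinylated RON2 peptide at 25 nM; detection used donor plus acceptor beads, 10 µg/mL apiece, read by AlphaScreen after 30 min at room temperature.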
# Pf growth 96h – P. falciparum growth inhibition at 96 hours. P. falciparum luciferase reporter growth, 96 h. Potency, µM (doses to about 28.7 µM), hits mostly inhibitors. 6.9% of 320,000 active
#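 Parasite growth measured via integrated firefly luciferase reporter in P. falciparum. Infected erythrocytes at 2% hematocrit, 0.05% parasitemia final were treated 96 hours at 37 C under 5% CO2, and luminescence was read.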
# HCV inh – HCV inhibition; Huh7.5.1 HCVcc-Cre infection, luciferase reporter, 44 h; Potency, µM (titrated, usually from 41.8 µM), usual class: inhibitors; 3.4% of 340,000 active; AID 651820
#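 Luciferase read-out (15 sec integration) after a 15 min room-temperature substrate step quantifies HCVcc-Cre infection. Cells, 1,000 per well, had compound added 4 h post-plating, then virus at ~0.5 moi, and were cultured 44 h.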
# Pf growth 48h – P. falciparum growth inhibition at 48 hours (one generation); P. falciparum luciferase growth in erythrocytes, 48 h; Potency, µM (top dose mostly 28.7 µM), usual class: inhibitors; 5.9% of 310,000 active
#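 Parasite viability was followed by luminescence of a genomically integrated firefly luciferase. Cultures held 0.1% parasitemia at 2% hematocrit (final), incubated under 5% CO2 at 37 C.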
# Numbers stand for hits; - = inactive; ? = inconclusive; . = no result shown; [ ] = remark or other dose. Sampled rows, rich in hits. Any-hit rate of the full collection: about 11%. Calls come from the whole dose curve; as a rule, active = well fitted curve in the direction sought with a large enough effect; inconclusive = small, poorly fitted or top-dose-only effect, or another doubt; inactive = no such curve, though single readings can be large; an effect the other way counts as inactive or inconclusive.
SMILES,AMA1-RON2 inh,Pf growth 96h,HCV inh,Pf growth 48h
Cc1ccccc1NC(=O)Cc1nc(COC(=O)c2ccc([N+](=O)[O-])cc2)cs1,-,-,-,-
Cc1ccccc1Cn1nc(C)c(NC(=O)c2cc(-c3ccco3)on2)c1C,-,-,-,?
CCCCCCCC(=O)Nc1cc(C(=O)NCc2ccc(C)cc2)ccc1N1CCC2(CC1)CC(c1cccc(Br)c1)=NO2,-,-,-,-
O=c1[nH]c(C2CCCN(S(=O)(=O)c3ccccc3)C2)nc2c1nnn2Cc1ccccc1 (stereo unspecified),-,-,-,10µM
COc1ccc(OC)c(NC(=O)CSc2ncccn2)c1,-,-,-,.
Cc1cc(=O)[nH]c(-n2[nH]c3c(c2=O)CCCC3)n1,-,?,-,4.15µM
Cc1ccc(S(=O)(=O)/N=C(/Nc2cccc(C(=O)O)c2)c2ccccc2)cc1,-,-,-,-
O=C(NN1C(=O)NC2(CCCCC2)C1=O)c1ccc(-c2ccc(Cl)cc2)o1,-[11.6 µM],-,11µM,-
O=c1[nH]c(C2CCN(S(=O)(=O)c3ccc(S(=O)(=O)NC4CC4)cc3)CC2)nc2c1nnn2Cc1ccccc1,-,-,-,3.7µM
CCCCNC(=O)C[C@@H]1C[C@@]2(C(=O)OCC)CCCC=C2N(Cc2ccc3c(c2)OCO3)C1=O,-,.,.,.
COc1cc(/C=N/NC(=O)CCn2c3ccccc3c3ccccc32)ccc1O,-,-,7.9µM,-
CC1(C(=O)NS(=O)(=O)C2CC2)CCN(C(=O)C2(c3ccc(Cl)cc3)CCCC2)C1 (stereo unspecified),-,.,.,.
Cc1ccc(N=Cc2c(O)n(-c3ccc4c(c3)OCO4)c(=O)c3ccccc23)cc1,-,8.3µM,?,.
Cc1ccc(N(CC(=O)NC(C)C)C(=O)CCC(=O)Nc2ccccn2)cc1,-,3.7µM,-,-
COc1cccc(NC(=O)C2CCC(CNS(=O)(=O)c3cccc4cccnc34)CC2)c1 (stereo unspecified),-,?,-,?
Cc1cc(C(=O)COc2cccc(-n3cnnn3)c2)c(C)n1-c1ccccc1,-,-,1µM,?
C=CCn1c(O)c(C(C)=NCCC(c2ccccc2)c2ccccc2)c(=O)[nH]c1=O,-,11.7µM,-,-
COc1ccc(-c2csc3ncnc(Cl)c23)cc1,-,-,-,1.3µM
CCc1ccc(Nc2cc(=O)n(C3CCCCC3)c(=O)[nH]2)cc1,-,-,?,0.147µM
CC(=O)NCCc1c[nH]c2ccc(O)cc12,-,.,-,.
FC(F)(F)c1ccccc1/C=N/n1c(COc2ccccc2)n[nH]c1=S,-,-,-,-
CC[C@@]12C(=O)N(c3ccc(OC)cc3)C(=O)N1[C@H](c1cccc(C)c1)[C@@H]1C(=O)N(Cc3ccccc3)C(=O)[C@@H]12,-,13µM,-,?
O=C(Nc1ncccc1O)c1ccc(Cl)c(S(=O)(=O)N2CCCC2)c1,-,.,.,.
Cc1cc2nc(CCN(Cc3cccnc3)C(=S)Nc3ccc(F)cc3)[nH]c2cc1C,-,?,-,?
COc1ccc(-c2csc(NC(=O)Cc3cc(OC)c(OC)c(OC)c3)n2)cc1OC,-,12µM,?,?
SMILES,AMA1-RON2 inh,Pf growth 96h,HCV inh,Pf growth 48h
c1ccc(CNc2ncnc3sccc23)cc1,-,-,-,-
CC(Oc1ccc(F)cc1)C(=O)Nc1cc(S(=O)(=O)N2CCCCC2)ccc1N1CCN(C)CC1 (stereo unspecified),-,.,-,.
COc1cc(/C=C(/C#N)c2ccccc2F)ccc1OCc1ccccc1,-,-,?,12µM
Cc1nc2c(O)c3c(c(O)c2nc1C)C1C=CC3CC1,-,.,7.9µM,.
CC(OC(=O)CCc1cc(C(C)(C)C)c(O)c(C(C)(C)C)c1)C(=O)NC1CC1 (stereo unspecified),-,0.66µM,?,0.47µM
COc1ccc(-c2nn(-c3ccccc3)cc2C(=O)NCCCn2ccnc2)cc1,-,?,-,.
CCOC(=O)c1c(C)oc2c1c(C(c1cccnc1)N1CCOCC1)c(O)c1ccccc12 (stereo unspecified),-,-,?,-
CCC(C)c1ccccc1NC(=O)C(C)OC(=O)c1ccco1 (stereo unspecified),-,-,-,-
c1coc(-c2ncc[nH]2)c1,28.2µM,?,-,-
Cc1cccc(NC(=O)CN2C(=O)S/C(=C\c3ccccn3)C2=O)c1,-,4.1µM,-,-
Cn1c(SCC(=O)Nc2ccc(F)cc2)nc2c(c1=O)SCC2,-,-,?,-
COc1ccc(OC)c(Cc2nnc(CCC(=O)NC3CCCCC3)o2)c1,-,13µM,-,-
O=C1c2cccnc2C(Nc2ccc(Br)cc2Br)N1Cc1cccs1 (stereo unspecified),.,6.57µM,.,?
O=c1c2ccccc2nc(/C=C\c2ccccc2[N+](=O)[O-])n1-c1ccccc1O,-,?,-,6.57µM
C/C=C/C(=O)Nc1cccc(C2=NOC3(C2)C[C@H](C(N)=O)N(C(=O)c2ccccc2C(=O)c2ccccc2)C3)c1 (stereo partly specified),.,11.7µM,.,9.28µM
COc1ccc(CC(=O)Nc2nc(-c3ccncc3)cs2)cc1,-,13µM,?,?
c1ccc(C(c2nnnn2C2CCCC2)N2CCN(c3ccccc3)CC2)cc1 (stereo unspecified),-,?,-,13µM
COc1cccc(-c2cnc3c(NC(C)=O)cc(-c4ccc(C(=O)NC5CC5)cc4)cn23)c1,-,.,.,.
CCCc1nc(NCc2ccccc2)c(C#N)c2c1CCCC2,-,?,-,6.6µM
CC#CCCCC(=O)Nc1cccc(C(=O)O)c1,-,10µM,-,-
CCCCCCCCC(=O)c1c(OC)oc(C=O)cc1=O,-,.,.,.
COc1ccc(C(C(=O)NC2CCCCC2)N(CC2CCCO2)C(=O)C2COc3ccccc3O2)cc1OC (stereo unspecified),-,-,-,12µM
CC(C)(C)NC(=O)CSc1nnc(C2CC2)n1-c1ccccc1,-,-,-,-
Cc1[nH]c2ccccc2c1C(=O)C(C)OC(=O)c1ccc([N+](=O)[O-])o1 (stereo unspecified),-,?,?,3.3µM
COc1cc(OC)c(NS(=O)(=O)c2cc(C(=O)OC(C)C(=O)NC3CC3)c(Cl)cc2Cl)cc1Cl (stereo unspecified),-,-,11.2µM,?
SMILES,AMA1-RON2 inh,Pf growth 96h,HCV inh,Pf growth 48h
COc1ccc(Nc2nc(Nc3ccc(OC)cc3OC)nc(N3CCN(C)CC3)n2)c(OC)c1,?,-,1µM,?
CC(NC(=O)c1ccc(S(=O)(=O)Nc2ccccc2Cl)cc1)c1ccncc1 (stereo unspecified),-,.,-,.
CC(C)(Sc1cc(C(C)(C)C)c(O)c(C(C)(C)C)c1)Sc1cc(C(C)(C)C)c(O)c(C(C)(C)C)c1,-,1µM,-[8.37 µM],7.2µM
COC(=O)c1sccc1NC(=O)Nc1ccc(C)cc1,-,-,-,-
CCN(C[C@H]1N[C@@](Cc2ccccc2)(C(=O)OC)[C@H]2C(=O)N(C)C(=O)[C@@H]12)S(=O)(=O)c1ccc(C(F)(F)F)cc1,-,.,?,.
Cc1ccc(CCNC(=O)C(C)n2nc(C)c3c(C)n(-c4ccccc4)nc3c2=O)cc1 (stereo unspecified),-,?,-,-
Cc1ccc(C(=O)c2c(C)oc3c2C(=O)C(=O)c2ccccc2-3)cc1,-,?,7.1µM,?
COc1cc(OC)nc(Nc2nc(CN)cs2)n1,-,.,.,.
COCCn1c(SCC(=O)c2c[nH]c3ccccc23)nnc1-c1ccncc1,-,?,-,?
